# Test results published in the supplement of paper PMC10105736.
# Unmarked numbers belong to inactive results.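 The calls were made as follows: active = MAPPIT score above the 99th percentile of random reference set scores in the same batch; inactive = at or below it.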
# Legend:
# Assay in all cases: MAPPIT interaction score (arbitrary units); higher = stronger binary interaction signal, active = hit call of the paper
# RpL12 = settings: MAPPIT configuration: N-N; pair source set: Lit-BS-16
# RpS5a = settings: MAPPIT configuration: N-N; pair source set: Curagen_high_conf
# RpS10b = settings: MAPPIT configuration: N-N; pair source set: DPIM
# Rgk3 = settings: MAPPIT configuration: N-N; pair source set: Curagen_low_conf
# RpS29 = settings: pair source set: RRS
# RpS21 = settings: MAPPIT configuration: N-N; pair source set: DPIM
# RpL35A = settings: MAPPIT configuration: N-N; pair source set: Finley_Y2H
# RpS3 = settings: MAPPIT configuration: N-N; pair source set: Curagen_low_conf
# msl-3 = settings: MAPPIT configuration: N-N; pair source set: DPIM
# RpS20 = settings: MAPPIT configuration: N-N; pair source set: Curagen_low_conf
# hpo = settings: pair source set: Lit-BM-16
# yki = settings: pair source set: Lit-BM-16
# RpLP2 = settings: MAPPIT configuration: N-N; pair source set: Finley_Y2H
# RpL37A = settings: MAPPIT configuration: N-N; pair source set: Curagen_high_conf
# 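Also: HEK293T cells with Epo stimulation, STAT-responsive firefly luciferase reporter, fold induction versus unstimulated cells divided by the larger fold induction of two negative controls lacking either bait or prey.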
binder,measurement,setting,value
Lap1 (protein) MPLLSKCFPCFKFKREEVIDKLDYSNTPLTDFPEVWQHERTLEELYLSTTRLQALPPQLFYCQGLRVLHVNSNNLESIPQAIGSLRQLQHLDLNRNLIVNVPEEIKSCKHLTHLDLSCNSLQRLPDAITSLISLQELLLNETYLEFLPANFGRLVNLRILELRLNNLMTLPKSMVRLINLQRLDIGGNEFTELPEVVGELKSLRELWIDFNQIRRVSANIGKLRDLQHFEANGNLLDTLPSELSNWRNVEVLSICSNSLEAFPFSVGMLKSLVTFKCESNGLTELPDSISYLEQLEELVLSHNKLIRLPSTIGMLRSLRFLFADDNQLRQLPDELCSCQQLSVLSVANNQLSALPQNIGNLSKMKVLNVVNNYINALPVSMLNLVNLTSMWLSDNQSQPLVPLQYLDASTKTQLTCFMLPQVTFKMNSIQAQQQAQEQYEFVYANQQQPHASPSRRICFAEEATILSNAKAQPAPNYPSFVAAPPTPTPDQMAGSVRLMRSPTPYPKELRQMSKYVRQAQAATSSANASEVREARVVTNGQIHCDSNNANQDVVDQATTSAIYGIAPETTHIYGVYQQPQQMAHPVPTQEYYGLPLVNYEAHYQQLYVEANTPLPTTHLNGDQDYELQPLQQQPMQQQALPTPRLEPPPYHIARVYTKKTPEDLNLYESMRQRKQQQQLQEQTIYQDALNSNSNFKTTAIGAQDVEESVDQLDYQNNISNNLEPNPEEEDQELDDTMSQHSLNSTATNNTSKASHKKSTWIFGVHKNPTVKQVTLKWENSIGFDIAELLNQVGIFVSSITPNTNAARLLNLNDKLLEIDGYDLTNANLSDAKRVLLNCGTVMNIMLSRK,MAPPIT interaction score,RpL12,-0.0144
Vm32E (protein) MQIVALTLVAFVAIAGASCPYAAPAPAYSAPAASSGYPAPPCPTNYLFSCQPNLAPAPCAQEAPAYGSAGAYTEQVPHYVGSPNREQLQQFHQRIGMAALMEELRGLGQGIQGQQY,MAPPIT interaction score,RpS5a,0.177
Csp (protein) MSAPGMDKRKLSTSGDSLYEILGLPKTATGDDIKKTYRKLALKYHPDKNPDNVDAADKFKEVNRAHSILSNQTKRNIYDNYGSLGLYIAEQFGEENVNAYFVVTSPAVKAVVICCAVITGCCCCCCCCCCCNFCCGKFKPPVNESHDQYSHLNRPDGNREGNDMPTHLGQPPRLEDVDLDDVNLGAGGAPVTSQPREQAGGQPVFAMPPPSGAVGVNPFTGAPVAANENTSLNTTEQTTYTPDMVNQKY,MAPPIT interaction score,RpS10b,1.05
eEF1gamma (protein) MVKGTLYTYPENFRAYKALIAAQYSGAQVKVADNFKFGETNKSAEFLKKFPGGKVPAFETAEGQYLSESNAIAYLLANEQLRGGKCPFVQAQVQQWISFADNEIVPASCAWVFPLLGILPQQKNSTAKQEAEAVLQQLNQKLQDATFLAGERITLADIVVFSSLLHLYEYVLEPSVRSAFGNVNRWFVTILNQKQVQAVVKDYKLCEKALVFDPKKYAEFQAKTGAAKPQQQAQQQKQEKKPKEKKEAPKKAAEPAEELDAADEALAAEPKSKDPFDALPKGTFNFDDFKRVYSNEDEAKSIPYFFDKFDAENYSIWFGEYKYNEELSKVFMSCNLITGMFQRLDKMRKAAFASVCLFGEDGNSTISGIWVWRGQDLAFTLSPDWQIDYEVYDWKKLDAKSEETKKLVTQYFSWSGTDKDGRKFNQGKIFK,MAPPIT interaction score,Rgk3,-0.0165
Cog8 (protein) MDFPDKMDLENERVLKLIFPDGVPDNLRGNPELDNYLAKLGTCKVEQLKKEQTRLAEEARTILEQTQDLAISNYRTFITTAENSRSIFSEFLRSEQQLDTLVSKLPDLSVQCERFLQDSAELNEQRRLNSITLQKNAQLLEVLELPQLMERCIREGRYEEALELAAYATRLGQHQGHIPVVTSIVRSVEALWHNMLVQLVAQLRTDLQLPKCLQIVGYLRRMQAFGDNELRLKFLQARDAWLTSCLEAIPTADAQQHLSKTIEITRINLFNIITQYRAIFPEDEGTLKTQSSLRPLQGVSCNGDRLFQAWLHNKISDFLQTLERDLQLGVGSVETVLGQCMYFGLSFSRVGADFRALMAPIFVGVIRRRFESSVEQVDEQFERELERFTLINKVALHSHARKQVDPEQESYAPPEALLDFYPLAALCNGYLSALNELRLCAPLALATDVTRCLQHSLQQAAQRVLAFYRQEQQAFAGSEREAFVRLCSCLAYDLVPYIQRCIHGVFPPQSLTVHLGISLLQLEQQQLTYLQQTRILEPLKHLLPTKALVQPQDKVMEAKPSAGVPVTAEG,MAPPIT interaction score,RpS29; MAPPIT configuration: N-C,0.627
same,MAPPIT interaction score,RpS29; MAPPIT configuration: N-N,-0.265
l(2)gl (protein) MLKFIRGKGQQPSADRHRLQKDLFAYRKTAQHGFPHKPSALAYDPVLKLMAIGTQTGALKVFGQPGVELYGQHTLLNNSASELNVQLLEWVYGTGRILSLTAANQLILWEPVGATLLPIKTLPFDGKLKKVSSLCCSLSKDLLWIGTEGGNIYQLDLHTFTIKEPVIYHDVVLEQVPPAYKLNPGAIESIRQLPNSPSKLLVAYNRGLCVLWDFESASVQRAYIAPGHGQSVGLTVNFEGSEFTWYHADGSYATWSIDNPEPPSNVNYVPYGPDPCKSINRLYKGKRRSNDVIVFSGGMPRSAYGDHNCVSVHASDGHKVCLDFTSKVIDFFVTFENNRDVAEVLVVLLEEELCAYDLTDPNICAIKAPYLHSVHASAVTCNYLASEVVQSVYESILRAGDEQDIDYSNISWPITGGTLPDNLEESVEEDATKLYEILLTGHEDGSVKFWDCTGVLLKPIYNFKTSSIFGSESDFRDDAAADMSAEQVDEGEPPFRKSGLFDPYSDDPRLAVKKIAFCPKTGQLIVGGTAGQIVIADFIDLPEKVSLKYISMNLVSDRDGFVWKGHDQLNVRSNLLDGEAIPTTERGVNISGVLQVLPPASITCMALEASWGLVSGGTAHGLVLFDFKNFVPVFHRCTLNPNDLTGAGEQLSRRKSFKKSLRESFRKLRKGRSTRTNQSNQVPTTLEARPVERQIEARCADDGLGSMVRCLLFAKTYVTNVNITSPTLWSATNASTVSVFLLHLPPAQTAATAVPSASGNAPPHMPRRISAQLAKEIQLKHRAPVVGISIFDQAGSPVDQLNAGENGSPPHRVLIASEEQFKVFSLPQLKPINKYKLTANEGARIRRIHFGSFSCRISPETLQSMHGCSPTKSTRSHGDGEADPNISGSLAVSRGDVYNETALICLTNMGDIMVLSVPELKRQLNAAAVRREDINGVSSLCFTNSGEALYMMSSSELQRIALATSRVVQPTGVVPVEPLENEESVLEENDAENNKETYACDEVVNTYEIKNPSGISICTRPAEENVGRNSVQQVNGVNISNSPNQANETISSSIGDITVDSVRDHLNMTTTTLCSINTEETIGRLSVLSTQTNKASTTVNMSEIPNINISNLEDLESKRNTTETSTSSVVIKSIITNISHEKTNGDNKIGTPKTAPEESQF,MAPPIT interaction score,RpS21,0.14
Archease (protein) MEVEFSRENFLLPEMKYEYLDHTADVQIHGWGSSLKEAFEQCGVAMFGYMTELDYVSVEQCFEIEAHGDDLESLLFHFLDELLFLFSAEPYLVCKKLEITKFDVENFEISCHCYGEPFELGKHPQGTEVKAITYSAMQIIQDVEASNYEVFVIIDI,MAPPIT interaction score,RpL35A,-0.294
mts (protein) MEDKATTKDLDQWIEQLNECNQLTETQVRTLCDKAKEILSKESNVQEVKCPVTVCGDVHGQFHDLMELFRIGGKSPDTNYLFMGDYVDRGYYSVETVTLLVALKVRYRERITILRGNHESRQITQVYGFYDECLRKYGNANVWKYFTDLFDYLPLTALVDGQIFCLHGGLSPSIDSLDHIRALDRLQEVPHEGPMCDLLWSDPDDRGGWGISPRGAGYTFGQDISETFNNTNGLTLVSRAHQLVMEGYNWCHDRNVVTIFSAPNYCYRCGNQAALMELDDSLKFSFLQFDPAPRRGEPHVTRRTPDYFL,MAPPIT interaction score,RpS3,0.284
same,MAPPIT interaction score,msl-3,1.55
hpo (protein) MSEPEVTSVVDMKSPNISSSCSFFKLKKLSEESLLQPPEKVFDIMYKLGEGSYGSVYKAVHKESSSIVAIKLVPVESDLHEIIKEISIMQQCDSPYVVRYYGSYFKQYDLWICMEYCGAGSVSDIMRLRKKTLTEDEIATILSDTLQGLVYLHLRRKIHRDIKAANILLNTEGYAKLADFGVAGQLTDTMAKRNTVIGTPFWMAPEVIEEIGYDCVADIWSLGITALEMAEGKPPYGEIHPMRAIFMIPQKPPPSFREPDRWSTEFIDFVSKCLVKEPDDRATATELLEHEFIRNAKHRSILKPMLEETCAIREQQRANRSFGGVLAASQAKSLATQENGMQQHITDNAFMEDPGTLVPEKFGEYQQSSASDATMIAHAEQGVDEGTLGPGGLRNLSKAAAPAAASSAASPLDMPAVDSGTMVELESNLGTMVINSDSDDSTTAKNNDDQKPRNRYRPQFLEHFDRKNAGDGRGDEKPIATEYSPAAAEQQQQQQQQQQQQQQDEQHLASGANDLNNWEHNMEMQFQQISAINQYGLQQHQQQQQVLMAYPLMNEQLIALNNQPNLLLSNAAPMGQQGIPAAAPAQPPPAYQNQHMHTQSHAYVEGEFEFLKFLTFDDLNQRLCNIDHEMELEIEQLNKKYNAKRQPIVDAMNAKRKRQQNINNNLIKI,MAPPIT interaction score,RpS20,2.67 (active)
same,MAPPIT interaction score,hpo; MAPPIT configuration: N-C,1.43
same,MAPPIT interaction score,hpo; MAPPIT configuration: N-N,-0.987
same,MAPPIT interaction score,yki; MAPPIT configuration: N-C,-0.198
same,MAPPIT interaction score,yki; MAPPIT configuration: N-N,-0.76
CG1307 (protein) MGDKLLDPTQIINGLAVMLSFFVGYRYALKRGDAKDSVTEGAATPFSQESSVSSGSEASVSDKGYGGLNDNFKMVLVVRNDLKMGKGKIAAQCGHGAVGAYQRAVVRTPRLLRSWENCGCAKIAVRVESEAELMAIKKEAERQQLNTCLIRDAGRTQIEANSKTVLAVGPAAAADIDRVTGHLKLL,MAPPIT interaction score,RpLP2,0.942
Cyp12a4 (protein) MLKVRSALSLIQSQKATLSLATQKRWQTNVATAEAREDSEWLQAKPFEQIPRLNMWALSMKMSMPGGKYKNMELMEMFEAMRQDYGDIFFMPGIMGNPPFLSTHNPQDFEVVFRNEGVWPNRPGNYTLLYHREEYRKDFYQGVMGVIPTQGKPWGDFRTVVNPVLMQPKNVRLYYKKMSQVNQEFVQRILELRDPDTLEAPDDFIDTINRWTLESVSVVALDKQLGLLKNSNKESEALKLFHYLDEFFIVSIDLEMKPSPWRYIKTPKLKRLMRALDGIQEVTLAYVDEAIERLDKEAKEGVVRPENEQSVLEKLLKVDRKVATVMAMDMLMAGVDTTSSTFTALLLCLAKNPEKQARLREEVMKVLPNKNSEFTEASMKNVPYLRACIKESQRLHPLIVGNARVLARDAVLSGYRVPAGTYVNIVPLNALTRDEYFPQASEFLPERWLRSPKDSESKCPANELKSTNPFVFLPFGFGPRMCVGKRIVEMELELGTARLIRNFNVEFNYPTENAFRSALINLPNIPLKFKFIDLPN,MAPPIT interaction score,RpL37A,-0.0129
